Here are results for 45 molecules from PubChem BioAssay AID1851 (National Center for Advancing Translational Sciences (NCATS), 2009).

Among all 16,000 compounds or so, about 4,000 (25%) were called active. Not shown: some 26% with an inconclusive outcome. Only a sample is shown. Values without a mark were called inactive. The call rests on the fitted dose curve; in most records, active means well fitted curve in the direction sought with a large enough effect; inconclusive means small, poorly fitted or top-dose-only effect, or effect the other way; inactive means no such curve, though single readings can be large or run the other way.
On the % scale 0 is the no-effect control and ±100 the full control effect.

Cytochrome P450 2C9 (Homo sapiens), sequence (P11712 whole entry, looked up): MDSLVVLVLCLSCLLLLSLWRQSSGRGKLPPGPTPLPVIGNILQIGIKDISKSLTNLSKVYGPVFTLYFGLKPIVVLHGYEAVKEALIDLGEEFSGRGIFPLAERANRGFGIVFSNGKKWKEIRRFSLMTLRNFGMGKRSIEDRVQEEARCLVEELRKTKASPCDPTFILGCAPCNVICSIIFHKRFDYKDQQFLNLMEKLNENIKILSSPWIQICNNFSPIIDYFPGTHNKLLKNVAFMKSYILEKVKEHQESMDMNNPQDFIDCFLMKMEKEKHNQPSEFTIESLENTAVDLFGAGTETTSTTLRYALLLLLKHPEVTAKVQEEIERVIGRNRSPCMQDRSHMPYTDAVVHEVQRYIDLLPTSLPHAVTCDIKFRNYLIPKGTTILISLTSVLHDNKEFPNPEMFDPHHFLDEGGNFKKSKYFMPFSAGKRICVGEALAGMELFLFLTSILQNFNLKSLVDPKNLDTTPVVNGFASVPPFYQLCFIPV

The assay addresses Cytochrome P450 2C9 (Homo sapiens) (UniProt P11712). The assay can be described thus: Cytochrome panel assay with activity outcomes. The conditions noted are these: recombinant CYP, pro-luciferin dealkylation, luminescence, p450-cyp2c9; series mostly up to 57.1 µM; activity, negative = inhibition: at the top concentration.
`O=c1c(-c2ccccc2)nc2cnc(N3CCNCC3)nc2n1C1CC1`: the AC50 was 0.158 µM (active). On to `COc1ccccc1CN1CCC2(CC1)CCN(C(C)=O)CC2`, for which the “activity, negative = inhibition” value was 8.11%.

As for `C/C(CC/C(C)=N/O)=N/O`, the activity, negative = inhibition was -9.93% [at 11.4 µM].

As to `Cc1occc1C(=O)NNC(=O)c1ccc(F)cc1`, the “activity, negative = inhibition” value was -15.1%.

As for `N=C(N)c1ccc(N=Nc2c(O)ccc3c2[nH]c2ccccc23)cc1`, the activity, negative = inhibition is -5.45% [at 11.4 µM]. As for `CCCCCCCCOC1OC(CO)C(O)C(O)C1NC(C)=O` (stereo not given), the “activity, negative = inhibition” value is 11.5%. In the case of `COn1c(SCc2ccc(C)cc2C)nc2ccccc2c1=O`, the AC50 was 0.282 µM (active). Same read-out and setting: for `CC(=O)C1=C(NC(=O)c2ccc(F)cc2)CC2C1C2(C)C` (stereo not given) the value was 3.55 µM (active). On to `CN1[C@@H]2CC[C@H]1CC(OC(=O)c1c[nH]c3ccccc13)C2` (stereo not given in full), for which the “activity, negative = inhibition” value was -7.96%.

For the molecule `CCCSc1nnc(CSc2nc3nc(C)cc(C)n3n2)o1`, the “activity, negative = inhibition” value was -22.2%.

For the molecule `CSc1nnnc2ccccc12`, the activity, negative = inhibition was 14.9% [at 11.4 µM]. Regarding `COc1cccc(-c2nnc3sc(-c4ccc(C)cc4)nn23)c1`, the concentration at half-maximal activity (AC50) was 10 µM (active). On to `COC(=O)[C@@]1(Cc2ccccc2)[C@H]2c3cc(C(=O)N4CCCC4)n(Cc4nc5ccccc5[nH]4)c3C[C@H]2CN1C(=O)c1ccccc1`, for which the concentration at half-maximal activity (AC50) was 1 µM (active). For the molecule `O=c1/c(=C\c2ccc(O)cc2)sc2n1C(c1ccccc1)C(c1ccccc1)=NN=2` (stereo not given), the concentration at half-maximal activity (AC50) was 3.55 µM (active). On the same count and under the same terms, the result for `CC(C)c1ccccc1-n1c(SCC(=O)N2CCN(c3ccccc3)CC2)nnc1-c1cccnc1` reads 11.2 µM (active). Turning to `Cc1noc(C)c1C(=O)N1CCC2(CCN(C(=O)NC(C)C)CC2)CC1`, the “activity, negative = inhibition” value is -18.1%. Regarding `COc1ccc(CCN2C(=O)C(O)=C(C(=O)c3ccco3)C2c2cccs2)cc1OC` (stereo not given), the half-maximal activity concentration (AC50) was 1.41 µM (active). Same read-out and setting: the result for `Cc1ccc(NC(=O)Nc2ncccc2C)cc1` reads 28.2 µM (active); that for `CCOc1cc(/C=C2/C(=N)N3C=CSC3=NC2=O)ccc1OCCCOc1ccccc1C`, 0.631 µM (active).

In the case of `O=C1NC(c2cccc([N+](=O)[O-])c2)=CCN1c1ccccc1O`, the AC50 is 1 µM (active). On the same count and under the same terms, the result for `COCCn1c(=O)c(-c2ccccc2)nc2cnc(N(C)C)nc21` reads 20 µM (active).

On to `CN(C)C(=O)c1ccc(-c2nc(-n3ccnc3)c3ccccc3n2)cc1`, for which the activity, negative = inhibition was -0.507% [at 2.29 µM]. The same measure, in the same setting: the result for `O=c1[nH]n(-c2cccc(Cl)c2)c2ncccc12` reads -28.4%. Same read-out and setting: the result for `CCN(CC)CCNC(=O)C(C)c1nn(C)c(=O)c2ccccc12` (stereo not given) reads -0.184%. Regarding `O=C(Nc1cccc(F)c1)N1CCC2(CC1)CCN(C(=O)c1ccco1)CC2`, the “activity, negative = inhibition” value is -25.9%. In the case of `CCNC(=S)NNC(=O)c1cc(C)on1`, the “activity, negative = inhibition” value was -15.8%. On to `CCOc1ncnc2c1oc1nc(CC(C)C)c3c(c12)CC(C)(C)OC3`, for which the AC50 is 20 µM (active).

Take `O=C1CN(c2nc(-c3ccccc3)c3cc(Br)ccc3n2)c2ccccc2N1`: the “activity, negative = inhibition” value is -13.7%. The same measure, in the same setting: the result for `O=C(Nc1ccccc1)N1CCCC2(CCN(C(=O)c3csnn3)CC2)C1` reads -12.1%; that for `CCOc1cccc2cc(C(N)=O)c(=NCc3ccccc3)oc12`, -15.9%; that for `CCC1CCc2c(c3ccccc3[nH]c2=O)O1` (stereo not given), -24.7%. In the case of `O=S(=O)(c1ccccc1)N1N=C(c2cccs2)CC1c1ccc(Br)cc1` (stereo not given), the half-maximal activity concentration (AC50) was 1.41 µM (active). For the molecule `C[C@@]12C=CC(=O)C=C1CC[C@@H]1[C@@H]2[C@H](O)C[C@]2(C)[C@@H]1CC[C@]2(O)C(=O)CO`, the “activity, negative = inhibition” value was 21.5% [at 25.6 µM]. With `COc1ccc(C(=O)Nc2ccc(NC(=O)c3ccco3)c(Cl)c2)cc1OC`, the “activity, negative = inhibition” value is -6.18%. In the case of `CC(C)Nc1nc(Oc2ccc(Cl)cc2)cc(C(F)(F)F)n1`, the AC50 was 15.8 µM (active). Turning to `Cn1c(CCC(=O)Nc2ccc(N3CCOCC3)cc2)nc(=O)c2ccccc21`, the “activity, negative = inhibition” value was 13.8%. As to `C[C@@H](C1=C(CCN(C)C)Cc2ccccc21)c1ccccn1`, the AC50 is 0.501 µM (active). Regarding `CS(=O)(=O)Nc1cccc(-c2cncnc2Nc2ccccc2)c1`, the activity, negative = inhibition was -11.4% [at 2.29 µM]. On the same count and under the same terms, for `COc1ccc(NC(=O)N2CC3(CCN(C(=O)c4ccc(OC)cc4)CC3)C2)cc1` the value was 9.75%.

`O=S(=O)(O)c1nc2ccccc2n1Cc1ccccc1`: the AC50 was 25.1 µM (active). On to `COc1ccc(C(CNC(=O)c2cc(=O)[nH]c3ccccc23)N2CCCC2)cc1` (stereo not given), for which the “activity, negative = inhibition” value is 6.96%.

As for `O=S(=O)(c1cnccc1N1CCN(/N=C/c2ccccc2)CC1)N1CCCCC1`, the AC50 was 17.8 µM (active). As for `CC[C@]1(O)C[C@@H]2CN(CCc3c([nH]c4ccccc34)[C@](C(=O)OC)(c3cc4c(cc3OC)N(C)[C@H]3[C@](O)(C(=O)OC)[C@@H](C(=O)OC)[C@@]5(CC)C=CCN6CC[C@@]43[C@@H]65)C2)C1`, the “activity, negative = inhibition” value is -6.34%. Regarding `N#Cc1cccc(NC(=O)N2CCC3(CC2)CCN(C(=O)c2csnn2)CC3)c1`, the “activity, negative = inhibition” value was 8.22%. On the same count and under the same terms, the result for `O=C(O)c1cccc(OCCO)c1` reads -19% [at 11.4 µM].
